Nrf2 ARE act: activates Nrf2 signaling; AID 624171; AREc32 ARE-luciferase reporter (MCF7-derived line), luminescence, 24 h; 410,000 tested, 0.31% active; Potency, µM (series often up to 46.1 µM), without a hit: top-dose activation, usual class: activators; further: potency means the concentration at half of the fitted maximal effect; % of control where 0% means no effect; nearly all actives have a fitted effect of over 65% in size
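AREc32 cells carrying an ARE-driven firefly luciferase, 1000 cells/well in OPTI-MEM with 5% FBS, dosed after overnight attachment and incubated 24 hr at 37 deg C. Steady-Glo luminescence read after 30 min at RT.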
IDH1 R132H inh: human IDH1 R132H inhibition | O75874 | IDH1-R132H enzyme, NADPH consumption, diaphorase/resazurin fluorescence | Potency, µM (titrated, usually from 76.6 µM), for the others: at the top dose activity change, negative = inhibition, actives largely listed as inhibitors | 390,000 tested, 0.093% active; further: potency means the concentration at half of the fitted maximal effect; on the % scale 0 is the no-effect control and ±100 the full control effect; nearly all actives have a fitted effect of over 65% in size
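IDH1-R132H (0.5 ug/mL dispensed) in pH 7.5 Tris buffer was preincubated 30 min with compound, then given a substrate mix of 0.016 mM NADPH and 2 mM alpha-KG for 80 min at room temperature; remaining NADPH was read by diaphorase/resazurin fluorescence.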
ALOX12 inh: inhibitors of human 12S-lipoxygenase ALOX12; P18054; purified 12hLO, xylenol orange hydroperoxide absorbance; Potency, µM (doses to about 108 µM), for the others: top-dose activity change, negative = inhibition, hits mostly inhibitors; 580,000 tested, 1.1% active; AID 1671190; further: potency means the concentration at half of the fitted maximal effect; on the % scale 0 is the no-effect control and ±100 the full control effect
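Purified human 12hLO at 150 nM in 25 mM Hepes, 0.01% Triton X-100, pH 7.0, preincubated 15 min at room temperature with compound. Reaction started with 40 uM arachidonic acid, 30 min at room temperature. Hydroperoxide measured by Fe-xylenol orange, 573/405 nm absorbance ratio.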
LDHA inh: LDHA (human) enzyme inhibition; P00338; purified LDHA, NADH/diaphorase-resazurin fluorescence; stronger effect = lower value; activity change, % (values are at about 110 or 230 µM); 480,000 tested, 0.15% active; AID 1347041; in the data active means activity change below about -30%; inconclusive means mostly about -25% to -30%;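 further: plate controls were DMSO wells for no effect and wells without enzyme for full effect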
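LDH5 2 nM; NADH 0.06 mM, pyruvate 0.2 mM; 200 mM Tris pH 7.4, EDTA, Tween-20; 5 min RT. Detection: diaphorase 0.133 mg/mL + resazurin 37 µM, fluorescence ex540/em590 at 0 and 20 min; normalized to enzyme-free and DMSO wells.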
Nrf2 block: blocks Nrf2 signaling; 360,000 tested, 2.1% active; AID 504444; Potency, µM (titrated, usually from 46 µM), without a hit: at the highest dose activity change, negative = inhibition, hits mostly inhibitors; A549 ARE-Fluc reporter, luciferase luminescence, 18-24 h; further: potency means the concentration at half of the fitted maximal effect; on the % scale 0 is the no-effect control and ±100 the full control effect; nearly all actives have a fitted effect of over 60% in size
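Concentration-response testing used A549 ARE_Fluc cells at 5000 cells/well. Following an 18-24 h compound incubation, viability was read by fluorescence (Ex 405/Em 525) and luciferase output by luminescence.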
A549 tox-1: counter-screen for Nrf2 inhibitors: cytotoxicity in A549 cells; AID 504648; Potency, µM (top dose mostly 46 µM), inactives show at the highest dose activity change, negative = cytotoxicity, usual class: inhibitors; A549 ARE-Fluc cells, CellTiter-Fluor viability, 18-24 h; 390,000 tested, 0.16% active; further: potency means the concentration at half of the fitted maximal effect; on the % scale 0 is the no-effect control and ±100 the full control effect
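Cytotoxicity counterscreen: CellTiter-Fluor fluorescence was measured in A549 ARE_Fluc cells after 18-24 h of compound exposure in a concentration series. The subsequent BugLite luminescent read reports ARE-luciferase activity.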
FLuc enzyme inh: counter-screen for Nrf2 inhibitors: firefly luciferase enzyme inhibition; 1,400 tested, 4% active; Potency, µM (highest dose often 57.5 µM), for the others: at the highest dose activity change, negative = inhibition, actives largely listed as inhibitors; shares compounds with Nrf2 block; purified firefly luciferase, luminescence inhibition; further: potency means the concentration at half of the fitted maximal effect; on the % scale 0 is the no-effect control and ±100 the full control effect; nearly all actives have a fitted effect of over 65% in size
Target sequence (P08659 whole entry, looked up): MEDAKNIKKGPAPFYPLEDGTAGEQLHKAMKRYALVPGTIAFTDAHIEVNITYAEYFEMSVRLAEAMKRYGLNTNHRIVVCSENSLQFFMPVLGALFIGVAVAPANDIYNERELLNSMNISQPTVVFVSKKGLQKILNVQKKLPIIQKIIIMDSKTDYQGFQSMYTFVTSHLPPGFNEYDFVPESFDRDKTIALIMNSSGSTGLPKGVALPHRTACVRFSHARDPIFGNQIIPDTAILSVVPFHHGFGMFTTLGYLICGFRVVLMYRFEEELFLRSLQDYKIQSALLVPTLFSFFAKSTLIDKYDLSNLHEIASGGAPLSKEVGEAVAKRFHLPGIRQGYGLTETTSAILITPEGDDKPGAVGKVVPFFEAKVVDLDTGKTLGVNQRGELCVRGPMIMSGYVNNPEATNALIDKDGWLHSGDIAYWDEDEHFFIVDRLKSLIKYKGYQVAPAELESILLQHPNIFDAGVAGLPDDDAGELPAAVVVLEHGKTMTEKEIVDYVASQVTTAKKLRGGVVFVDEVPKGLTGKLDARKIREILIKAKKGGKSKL
A549 tox-2: A549 cytotoxicity, Nrf2 inhibitor counterscreen. Potency, µM (doses to about 46.1 µM), inactives show at the highest dose activity change, negative = cytotoxicity, usual class: inhibitors. shares compounds with Nrf2 block. 1,400 tested, 2% active. A549 ARE-Fluc cells, cytotoxicity counterscreen;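 further: potency means the concentration at half of the fitted maximal effect; cells exposed to compounds for 18 to 24 hours; on the % scale 0 is the no-effect control and ±100 the full control effect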
Nrf2 ARE inh: Nrf2 inhibition confirmed, A549 ARE-luciferase | shares compounds with Nrf2 block | A549 ARE-firefly luciferase reporter, luminescence | Potency, µM (top dose mostly 46.1 µM), without a hit: top-dose activity change, negative = inhibition, hits mostly inhibitors | 1,400 tested, 74% active | AID 720524; further: potency means the concentration at half of the fitted maximal effect; on the % scale 0 is the no-effect control and ±100 the full control effect; nearly all actives have a fitted effect of over 65% in size
The depositor's hits bear a star; ? = inconclusive; . = no result shown. A selection: hits, their analogues and other compounds. The true share with any hit is near 2.7%. Unless noted, the call rests on the fitted dose curve; in most records, active means well fitted curve in the direction sought with a large enough effect; inconclusive means small, poorly fitted or top-dose-only effect, or another doubt; inactive means no such curve, though single readings can be large; an effect the other way counts as inactive or inconclusive.

SMILES	Nrf2 ARE act	IDH1 R132H inh	ALOX12 inh	LDHA inh	Nrf2 block	A549 tox-1	FLuc enzyme inh	A549 tox-2	Nrf2 ARE inh
S=C(NCCc1ccccc1)Nc1cccc2cnccc12	3.0%	4.8%	-20.7%	-5.1	3.66µM*	-24.0%	0.0426µM*	-15.9%	2.59µM*
Cc1ccc(CSC2=Nc3ccccc3C3=NC(CCC(=O)NCc4cccs4)C(=O)N23)cc1 (centres undefined)	4.0%	15.1%	-3.7%	-0.2	.	?	.	.	.
Cc1nc2ccccc2n1Cc1ccc(Br)cc1	2.2%	2.7%	68.3%	-9.5	?	0.6%	-20.7%	2.9%	?
CCOC(=O)c1c(NC(=O)Cn2c(C)nc3ccccc32)sc2c1CCC2	-0.2%	-2.5%	0.0%	-2.5	5.8µM*	-3.9%	0.9%	-10.1%	?
COc1cccc(Nc2nc(-c3cccnc3)cs2)c1	14.2%	3.0%	12.5%	-5.8	?	-0.3%	.	.	.
CCn1c(COc2cccc(C)c2C)nnc1SCC(=O)N1CCN(c2ccc(OC)cc2)CC1	-0.4%	3.6%	0.0%	-3.1	9.2µM*	-6.4%	-0.8%	-15.3%	8.2µM*
COc1ccc(CCNC(=O)c2cccc3c(=O)c(C)c(-c4ccccc4)oc23)cc1	.	.	?	0.3	.	.	.	.	.
Cc1ccc(C(=O)CSc2nsc(C)c2C#N)cc1	6.0%	0.0%	?	-4.4	?	-12.6%	.	.	.
Nc1ccccc1SC(CC(=O)c1ccccc1)c1ccc([N+](=O)[O-])cc1 (centres undefined)	?	11.3%	?	1.9	.	.	.	.	.
CN(C)CCNC(=O)/C(=C/c1ccc(-c2ccc(Cl)cc2)o1)NC(=O)c1ccccc1	10.6%	2.7%	?	-4.6	4.8%	6.8%	.	.	.
Cc1c(C(=O)c2ccccc2)oc2ccc(F)cc12	.	.	?	5.3	.	.	.	.	.
Nc1c2c(nc3ccccc13)CCCC2	0.4%	-4.7%	?	-6.9	-9.0%	-13.2%	.	.	.
O=C(NC1CCN(Cc2ccccc2)CC1)c1ccc2c(c1)[nH]c(=O)n2Cc1ccc(F)cc1	6.9%	-2.2%	-53.3%	-5.8	4.61µM*	?	0.5%	-15.5%	9.2µM*
COc1ccc(-n2c(-c3ccc(Br)cc3)c[n+]3c2CCC3)cc1	-0.6%	-7.2%	-15.8%	-9.1	4.61µM*	-13.0%	0.7%	-0.5%	-35.8%
O=S(=O)(NCc1cn2ccsc2n1)c1ccc(Oc2ccccc2)cc1	0.3%	9.9%	342.9%	-4.0	7.31µM*	?	-0.6%	-5.8%	7.31µM*
Cc1oc(-c2ccccc2)nc1Cn1cccc(C(F)(F)F)c1=O	.	.	?	-2.7	.	.	.	.	.
O=C(Nc1ccc(C(F)(F)F)cc1)c1cc(=O)c2ccccc2o1	.	.	7.3%	12.1	.	.	.	.	.
O=C1c2ccccc2-n2c1nc1ccccc1c2=O	4.3%	-9.7%	-13.9%	5.8	5.17µM*	-19.7%	-26.4%	16.4µM*	6.51µM*
CCN(CC)S(=O)(=O)c1cccc(NC(=O)CNc2cccc(S(=O)(=O)N3CCOCC3)c2)c1	2.4%	-14.4%	.	0.7	1.3µM*	?	1.7%	-16.7%	2.06µM*
CCN(CC(=O)Nc1c(F)cccc1F)C(=O)c1cc(S(=O)(=O)N(CC)CC)ccc1N1CCCCC1	-0.9%	0.0%	0.9%	0.4	8.2µM*	3.5%	-0.1%	6.0%	10.3µM*
Cc1ccc(NC(=O)C2CCN(S(=O)(=O)c3ccc4c(c3)NC(=O)C(C)S4)CC2)cc1Cl (centres undefined)	-0.5%	-2.6%	-1.9%	-4.0	1.3µM*	?	-9.6%	-27.4%	9.2µM*
COc1cc([N+](=O)[O-])cc(/C=N/NC(=O)c2ccc(NC(=O)c3ccc(C)cc3)cc2)c1O	0.2%	-0.7%	-8.7%	-2.8	4.61µM*	?	-15.7%	?	6.51µM*
CCN(CC)S(=O)(=O)c1ccc(NC(=O)c2ccc(N3CCCC3=O)cc2)cc1	-0.2%	14.7%	?	-8.7	1.46µM*	-15.8%	-1.1%	-5.5%	7.31µM*
Fc1ccc(CN2CCCCCC2)c(F)c1	-0.1%	-1.1%	?	-19.9	6.3%	-6.9%	.	.	.
CCOc1ccc(-c2nc(Cn3c(=O)cc(-c4ccccc4)c4c(C)nn(C)c43)c(C)o2)cc1	0.9%	-5.5%	4.9%	-12.8	5.8µM*	8.6%	-0.1%	-2.8%	13.9%
C[n+]1ccc(/C=C/c2c[nH]c3ccc(F)cc23)cc1	2.2%	5.2%	11.0%	-3.2	1.16µM*	?	0.7%	?	1.84µM*
CCN(CC)S(=O)(=O)c1cc(NC(=O)CNc2cccc(S(=O)(=O)N3CCCC3)c2)ccc1C	2.7%	-28.5%	.	-4.5	5.17µM*	-19.2%	0.2%	-22.0%	8.2µM*
FC(F)(F)c1cccc(Cn2c3[n+](c4ccc(C(F)(F)F)cc42)CCCCC3)c1	3.1%	-1.5%	?	-10.1	3.7%	0.7%	.	.	.

Bioassay records (PubChem BioAssay)
